Records with an inconclusive call do not appear. Active and inactive are the calls of the source. No cut-off is given here; in the data, nearly all actives have AC50 up to about 26 µM.
assay: viability loss in pontine glioma line – cell-based, SU-DIPG-XXV, MIPE5.0, CellTiter-Glo, qHTS, dose response (AID 1347065); details: CellTiter-Glo ATP luminescence;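 note: cells exposed to compound for 48 hours before ATP readout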

Q: With `COc1ccc(-c2cc3nccn3c(Nc3ncccc3C(N)=O)n2)cc1OC` as the compound, how does the AC50 read?
A: 5.25 µM (active)

Q: With `CCn1c(=O)c(-c2ccn[nH]2)cc2c(C)nc(N)nc21` as the compound, how does the AC50 read?
A: 4.17 µM (active)

Q: With `CC(C)n1ncnc1-c1cn2c(n1)-c1ccc(O[C@@H](C)C(N)=O)cc1OCC2` as the compound, how does the AC50 read?
A: 0.59 µM (active)

Q: Which AC50 does the source give for `O=C1[C@H](Cc2ccc(O)cc2)N2C(=O)CCN(C(=O)NCc3ccccc3)[C@H]2CN1Cc1cccc2ccccc12` here?
A: 3.32 µM (active)

Q: Which AC50 does the source give for `COc1cc2ncnc(Nc3cccc(Cl)c3)c2cc1OC` here?
A: 20.9 µM (active)

Q: With `N#Cc1ccc(COC[C@H]2O[C@@H](n3c(NCc4ccc(Cl)c(Cl)c4)nc4c(N)ncnc43)[C@H](O)[C@@H]2O)cc1` as the compound, how does the AC50 read?
A: 18.6 µM (active)

Q: Which outcome does the source give for `CC(=O)Oc1cc2c(s1)CCN(C(C(=O)C1CC1)c1ccccc1F)C2` (stereo unspecified) here?
A: inactive

Q: Which AC50 does the source give for `CN1c2ccccc2C(=O)N2CCc3c([nH]c4ccccc34)C21` (stereo unspecified) here?
A: 2.35 µM (active)

Q: Which AC50 does the source give for `CC[C@H](CC#N)OC(=O)N[C@@H](C)c1cccc(NC(=O)Nc2ccc(-c3cnco3)c(OC)c2)c1` here?
A: 0.468 µM (active)

Q: For `CNc1nccc(-c2cccnc2Oc2cc(C(=O)Nc3cccc(C(F)(F)F)c3)ccc2C)n1`, which AC50 is on record?
A: 5.9 µM (active)

Q: With `CCC(=C/[C@H](C)C/C=C/C(C)=C/[C@@H](C)C(=O)[C@@H](C)[C@H](O)[C@@H](C)C/C(C)=C/C(=O)O)/C=C/[C@@H]1OC(=O)C=C[C@@H]1C` as the compound, how does the AC50 read?
A: 0.00209 µM (active)

Q: Which AC50 does the source give for `Cc1nc([C@](C)(O)CO)sc1-c1cnc(N)c(O[C@H](C)c2cc(F)ccc2-n2nccn2)c1` here?
A: 2.63 µM (active)

Q: With `O=c1ccn([C@@H]2O[C@H](CO)[C@@H](O)[C@@H]2F)c(=O)[nH]1` as the compound, how does the outcome read?
A: inactive

Q: With `COC1=C2C[C@H](C)C[C@H](OC)[C@H](O)[C@@H](C)/C=C(/C)[C@H](OC(N)=O)[C@@H](OC)/C=C\C=C(\C)C(=O)NC(=CC1=O)C2=O` as the compound, how does the AC50 read?
A: 0.417 µM (active)

Q: Which AC50 does the source give for `O=C1NC(=O)[C@@H](c2cn3c4c(cccc24)CCC3)[C@@H]1c1c[nH]c2ccccc12` here?
A: 1.48 µM (active)

Q: For `CCNC(=O)Nc1ccc(-c2nc3c(c(N4CCOC[C@@H]4C)n2)CCN(C2COC2)C3)cc1`, which AC50 is on record?
A: 1.32 µM (active)

Q: For `CN(C)CC(=O)N1CCC(c2ccc(NC(=O)c3ncc(C#N)[nH]3)c(C3=CCCCC3)c2)CC1`, which AC50 is on record?
A: 20.9 µM (active)

Q: Which AC50 does the source give for `Nc1cccc(-c2cc3c(Oc4cccc(O)c4)ncnc3[nH]2)c1` here?
A: 5.25 µM (active)

Q: With `Cc1ccc(C(=O)OCc2ccc([C@@H](CN)C(=O)Nc3ccc4cnccc4c3)cc2)c(C)c1` as the compound, how does the AC50 read?
A: 9.1 µM (active)

Q: For `O=C(O)/C(S)=C/c1ccc(I)cc1`, which outcome is on record?
A: inactive

Q: For `O=C(Nc1nc2cccc(-c3ccc(CN4CCS(=O)(=O)CC4)cc3)n2n1)C1CC1`, which AC50 is on record?
A: 9.34 µM (active)

Q: Which outcome does the source give for `O=C(CCCCCCC(=O)Nc1ccc([C@H]2O[C@@H](CSc3nc(-c4ccccc4)c(-c4ccccc4)o3)C[C@@H](c3ccc(CO)cc3)O2)cc1)NO` here?
A: inactive

Q: With `Cc1cc(O)c(-c2ccc([C@@H](C)CN)cc2)c2c1[nH]c(=O)c1sccc12` as the compound, how does the AC50 read?
A: 0.148 µM (active)

Q: For `CC(C)(O)CC(=O)NCCn1ccc2ncnc(Nc3ccc(Oc4cccc(C(F)(F)F)c4)c(Cl)c3)c21`, which AC50 is on record?
A: 26.3 µM (active)

Q: Which AC50 does the source give for `CNC(=O)c1cc(Oc2ccc(NC(=O)Nc3ccc(Cl)c(C(F)(F)F)c3)c(F)c2)ccn1` here?
A: 20.9 µM (active)

Q: Which AC50 does the source give for `CS(=O)(=O)N1CCc2c(-c3cnc(N)nc3)nc(N3CCOCC3)nc21` here?
A: 0.525 µM (active)
